Only some compounds are listed: those with a hit (about 20% of all), similar ones and a draw of the others.
HCMV antiviral: blocks human cytomegalovirus replication; HFF cells, HCMV-luciferase reporter, 72 h; stronger effect = lower value; activity change, negative = inhibition, % at 57.5 µM; hit rate 4.5% among 410,000; in the data active = activity change below about -60%; inconclusive = no clear call, values can overlap the other calls; inactive = above about -39%
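Inhibition of viral replication was scored as loss of reporter luminescence in HFFs infected with HCMV-luciferase (MOI 1 PFU/cell) for 72 h; compounds tested at 2 doses, normalized to buffer and Salinomycin controls.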
Pf growth 48h: P. falciparum growth inhibition at 48 hours (one generation) | P. falciparum luciferase growth in erythrocytes, 48 h | Potency, µM (top dose mostly 28.7 µM), most hits filed as inhibitors | hit rate 5.9% among 310,000
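Luciferase-expressing P. falciparum in infected erythrocytes (2% hematocrit, 0.1% parasitemia final) in RPMI 1640/0.5% Albumax were exposed to compound for 48 hours at 37 C, 5% CO2; growth read as luminescence.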
CHX counter: counter-screen for Shiga toxin inhibitors: cycloheximide protein synthesis inhibition. hit rate 12% among 300,000. AID 2314. cell reporter, cycloheximide protein synthesis inhibition counterscreen. max response, %; in the data active = max response mostly above about 13%, no sharp cut-off; inactive = mostly below about 14%; note: read at 38.3 µM for the half of the compounds with a filed dose
Shiga toxin inh: blocks Shiga toxin action in Vero cells; hit rate 9.2% among 290,000; AID 2315; inhibition, % at 38.7 µM; Vero cells, Shiga toxin protein synthesis inhibition reporter; in the data active = inhibition mostly above about 28%, no sharp cut-off; inactive = mostly below about 43%
Pf growth 96h: P. falciparum growth inhibition at 96 hours; hit rate 6.9% among 320,000; Potency, µM (titrated, usually from 28.7 µM), most hits filed as inhibitors; P. falciparum luciferase reporter growth, 96 h
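Luminescence readout: decreased luciferase signal marks inhibited growth of reporter-expressing P. falciparum in infected red cells (2% hematocrit, 0.05% parasitemia final), exposed to compound two generations (96 h, 37 C, 5% CO2).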
Of the large screens only hits and unclear results are named; the others gave an inactive call. Unless noted, calls come from the whole dose curve; as a rule, active = well fitted inhibition curve with a large enough effect; inconclusive = small, poorly fitted or top-dose-only effect, or another doubt; inactive = no such curve, though single readings can be large or run the other way.

Cc1cnc(NC2=NCCC2)s1	HCMV antiviral inconclusive
O=C(O)CS(=O)CC(=O)Nc1cccc(C(F)(F)F)c1 (stereo not drawn)	none
Clc1ccc2oc(SCc3cccnc3)nc2c1	CHX counter 23, Shiga toxin inh 66 (no result: HCMV antiviral)
C=CCn1c(SCc2c(C)noc2C)nc2sc(C)c(C)c2c1=O	Pf growth 96h 9.28µM (no result: Pf growth 48h)
Cc1cc(C)c(NC(=O)CS(=O)CC(=O)Nc2ccc(-n3cnnn3)c(C)c2)c(C)c1 (stereo not drawn)	HCMV antiviral -69
COCC1CCN(C(=O)c2cc(COc3ccc(C)c(C)c3)on2)C1 (stereo not drawn)	Pf growth 96h inconclusive
COc1ccc(C(=O)Nc2ccccc2C(=O)Nc2cccc(C)n2)cc1	CHX counter 9.8, Shiga toxin inh 28
O=C(O)CC1S/C(=N\N=C2CCCCCCC2)N(c2ccccc2)C1=O (stereo not drawn)	HCMV antiviral -104
Cc1ccc(NC(=O)c2ccc3nc(Cc4ccccc4)oc3c2)cc1F	none (no result: Pf growth 48h, CHX counter, Shiga toxin inh, Pf growth 96h)
CCOC(=O)c1c(NC(=O)COC(=O)c2nccnc2N)sc2c1CCC2	Pf growth 96h inconclusive (no result: CHX counter, Shiga toxin inh)
Fc1ccccc1CSc1nncn1NC/C=C/c1ccccc1	Pf growth 48h inconclusive
O=C(Nc1ccc(F)cc1)c1ccc2nsnc2c1	CHX counter 46, Shiga toxin inh 64
O=C(CSc1nnnn1-c1ccccc1)CC(=O)Nc1ccc(Cl)cc1	none
COc1ccc(-c2cc(C)no2)cc1S(=O)(=O)N1CCN(c2ccc([N+](=O)[O-])cc2)CC1	HCMV antiviral active, Pf growth 48h inconclusive, Pf growth 96h inconclusive
O=C(O)Cn1cc(C(=O)C2CC2)c2ccccc21	none (no result: Pf growth 96h)
CCOC(=O)Cc1nn(C(C)C)c(=O)c2ccccc12	Pf growth 96h inconclusive
O=C(Nc1ccc2c(c1)CCC2)c1ncoc1-c1ccccc1F	HCMV antiviral inconclusive, CHX counter 27.3
COc1ccc(-n2ncc3c(N4CCN(Cc5ccccc5)CC4)ncnc32)cc1	HCMV antiviral -95, Pf growth 96h inconclusive
COc1ccc(-n2c(SCC(=O)Nc3cccc4ccccc34)nc(O)cc2=O)cc1	Pf growth 48h 2.08µM, Pf growth 96h 0.294µM
C=CCn1c(SCC(=O)Nc2cc(C)on2)nc2sc(CC)cc2c1=O	none (no result: Pf growth 96h)
COc1ccc2c(c1)CCc1c(C(=O)NCc3ccc(F)cc3)noc1-2	Pf growth 96h inconclusive
CCOc1ccc(CN(C)C(=O)CCNC(=O)c2ccco2)cc1	none (no result: CHX counter, Shiga toxin inh)
COc1ccccc1-n1c(SC)nc(O)cc1=O	none (no result: Pf growth 48h)
COc1ccc(S(=O)(=O)N2CCOCC2)cc1NC(=O)COC(=O)C1CC2CCCC(C1)C2=O (stereo not drawn)	none
CCC(=O)c1cn(CC(=O)Nc2ccc(C)cc2)c2ccccc12	none
CC/C(=N/NS(=O)(=O)c1ccc(Cl)cc1)c1ccc(O)cc1	none
Cc1nn(-c2ccccc2)c(C)c1C(=O)NCCc1ccc(Cl)cc1	none (no result: HCMV antiviral)
CCCn1nnc(NC(=O)c2cccc(OCC(C)C)c2)n1	CHX counter 39, Shiga toxin inh 71
Cc1c(F)cccc1NC(=O)CCCCCC1NC(=O)NC1C (stereo not drawn)	HCMV antiviral -70.7
CNC(=S)Nc1ccc(Cc2ccncc2)cc1	none
Cc1ccccc1C(=O)N1CC(=O)Nc2ccc(Cl)cc2C1c1ccccc1 (stereo not drawn)	none (no result: Pf growth 48h, CHX counter, Shiga toxin inh, Pf growth 96h)
COc1ccc(OCC(O)Cn2c(=N)n(CCN3CCCCC3)c3ccccc32)cc1 (stereo not drawn)	Pf growth 48h 4.7µM, Pf growth 96h inconclusive
CCOc1ccccc1NC(=O)CCc1nc(-c2cccc(C)c2)no1	none (no result: Pf growth 48h, CHX counter, Shiga toxin inh, Pf growth 96h)
COc1cccc(S(=O)(=O)N(C)C[C@H]2OCc3cnnn3CCCC(=O)N([C@H](C)CO)C[C@@H]2C)c1	none (no result: Pf growth 48h, CHX counter, Shiga toxin inh, Pf growth 96h)
O=C(c1ccccc1)C1CCc2occc2C1=O (stereo not drawn)	Pf growth 48h inconclusive
FC(F)(F)c1ccccc1CN1CCCC(N2CCN(c3ccccc3)CC2)C1 (stereo not drawn)	HCMV antiviral -60.9 (no result: Shiga toxin inh)
C=CCC[C@@H](Cc1ccc(F)cc1)C(=O)OCCNC(=O)[C@H](CC=C)CC(=O)NCCO	none (no result: Pf growth 48h, CHX counter, Shiga toxin inh, Pf growth 96h)
COC(=O)[C@H](CC(C)C)NC(=O)/C=C/[C@H]1O[C@@H](n2cc(C)c(=O)[nH]c2=O)C[C@@H]1O	none (no result: Pf growth 48h, CHX counter, Shiga toxin inh, Pf growth 96h)
CCOC(=O)c1ccc(N2CCOCC2)c(NC(=O)c2nccnc2C(=O)O)c1	none
COCc1cc(C)n(CC(=O)Nc2cccc(C(C)=O)c2)c(=O)c1C#N	none (no result: Pf growth 48h, CHX counter, Shiga toxin inh, Pf growth 96h)
COc1ccc(NC(=O)CNc2cc(S(=O)(=O)N3CCOCC3)ccc2NCC2CCCO2)cc1 (stereo not drawn)	Pf growth 96h inconclusive
C/C(=N\Nc1ccccc1)c1cc2ccccc2oc1=O	Pf growth 96h inconclusive
CCc1ccc(/C=N/NC(=O)Cc2ccc(OC)c(OC)c2)s1	none
Cc1ccc(O)c(C(CC(=O)N2CCCC2)c2ccccc2)c1 (stereo not drawn)	Pf growth 96h 0.37µM (no result: HCMV antiviral)
COc1cc(-c2nc(C(=O)NC3CCCCC3)cc3c2[nH]c2ccccc23)cc(OC)c1OC	Pf growth 48h 6.57µM, Pf growth 96h inconclusive
O=C(NC1=C(Nc2ccc(Cl)cc2)C(=O)c2ccccc2C1=O)c1ccccc1	HCMV antiviral -65, Pf growth 48h 0.13µM, CHX counter 24, Pf growth 96h 0.1µM
CCN(C(=O)c1ccccc1)c1ccc([N+](=O)[O-])cc1	Pf growth 48h inconclusive, Pf growth 96h 8.3µM
O=C(Nc1ccc2oc(-c3ccc(F)cc3)nc2c1)c1ccccc1F	HCMV antiviral inconclusive, Shiga toxin inh 39.1
CCCCC(=O)Nc1ccc2oc(-c3ccncc3)nc2c1	CHX counter 13.1, Shiga toxin inh 39.4
Cc1cccc(-n2nc3c(c2NC(=O)C(C)C)CS(=O)(=O)C3)c1C	Pf growth 48h inconclusive
Cc1cc(C(=O)N/N=C/C(Cl)=C/c2ccccc2)c(C)o1	Pf growth 48h 9.28µM, CHX counter 26.9, Shiga toxin inh 42.7, Pf growth 96h 10.4µM
CCn1c(=O)c2sccc2n(Cc2ccccc2)c1=O	Pf growth 48h inconclusive (no result: HCMV antiviral)
O=C1CCCc2c1cc(C(=O)Nc1ccc(Br)cn1)c(=O)n2-c1ccccc1	Pf growth 48h 4.15µM
Clc1ccc2oc(-c3cccnc3)nc2c1	CHX counter 47, Shiga toxin inh 85 (no result: Pf growth 96h)
Cc1ccc(NC(=S)NC(=O)c2ccc(Br)o2)c(C)c1	CHX counter 29.0, Shiga toxin inh 60.9, Pf growth 96h 13.1µM
Nc1ccc(N2CCN(c3ccccc3)CC2)c(F)c1	CHX counter 14, Shiga toxin inh 57
Cc1csc(NC(=O)CSc2nnc(-c3ccccc3)o2)n1	CHX counter 27.9, Shiga toxin inh 52.4 (no result: Pf growth 48h)
CCc1noc(C)c1C(=O)Nc1nc(-c2cc(OC)ccc2OC)cs1	Pf growth 48h inconclusive, Pf growth 96h inconclusive (no result: CHX counter, Shiga toxin inh)
Cc1ccc(S(=O)(=O)NCCC(=O)N2CCN(Cc3ccccc3)CC2)cc1	none
O=C(OCC(=O)N1CCc2ccccc2C1)c1cc(=O)[nH]c2ccccc12	CHX counter 32.6, Shiga toxin inh 58.6

High-throughput results deposited in PubChem BioAssay by National Center for Advancing Translational Sciences (NCATS).
